GPR32 ag = agonists of human resolvin D1 receptor DRV1 (GPR32) | 48,000 compounds, 2.5% hits | CHO-K1 GPR32 beta-arrestin PathHunter luminescence, 90 min; zero percent set by DMSO-only wells | O75388 | activation, % at 76.9 µM;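 active = activation of at least 60% and not above a set upper limit, about 1 call in 100 departs from these limits; inconclusive = activation of 40% to 60%, or above that upper limit; inactive = activation under 40%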
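CHO-K1 cells stably expressing ProLink-tagged GPR32 and Enzyme Activator-tagged beta-arrestin were seeded at 2,500 cells/well overnight, exposed to compounds for 90 min at 37 °C, then read by beta-Gal complementation chemiluminescence after 1 h detection reagent.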
B2AR arrestin ag = beta-arrestin recruitment by human beta2-adrenergic receptor ligands | 44,000 tested, under 10 active | P07550 | HTLA Tango cells, beta-arrestin recruitment, luciferase luminescence, 18 h | Potency, µM (series often up to 46.1 µM), usual class: activators
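Tango cells (recombinant beta2-AR, beta-arrestin, tTA-driven luciferase), 1500/well in DMEM 1% FBS, treated 18 h at 37 °C with compounds up to 46 µM; luciferin mix added, luminescence read after 15 min; %activity curves fitted and curve-classed.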
GALK inhibitor = GALK (human) enzyme inhibition | Potency, µM (doses to about 57.5 µM), usual class: inhibitors | AID 1347072 | P51570 | 44,000 tested, under 10 active | recombinant GALK, Kinase-Glo ATP luminescence, 1 h
Target sequence (P51570 whole entry, looked up): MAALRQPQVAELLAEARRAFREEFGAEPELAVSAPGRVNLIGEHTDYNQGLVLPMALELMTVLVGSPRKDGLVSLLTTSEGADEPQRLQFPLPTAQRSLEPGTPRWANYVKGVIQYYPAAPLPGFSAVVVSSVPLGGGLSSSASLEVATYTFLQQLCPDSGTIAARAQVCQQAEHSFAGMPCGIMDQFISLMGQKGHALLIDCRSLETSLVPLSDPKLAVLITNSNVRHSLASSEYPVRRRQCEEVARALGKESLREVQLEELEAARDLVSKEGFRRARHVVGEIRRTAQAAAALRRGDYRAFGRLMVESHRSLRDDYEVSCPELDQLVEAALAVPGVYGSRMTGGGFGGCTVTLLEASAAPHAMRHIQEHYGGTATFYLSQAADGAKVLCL
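5 nM GALK; 35 uM ATP; 100 uM D-galactose; 20 mM HEPES pH 8.0, 5 mM MgCl2, 60 mM NaCl, 1 mM DTT, 0.01% BSA; 1 h RT; Kinase-Glo Plus luminescence.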
TSG101-PTAP inh = blocks PTAP binding to human TSG101, validation | Q99816 | Fluorescence polarization, FITC-PTAP peptide/Tsg101, 20 min | Potency, µM (series often up to 115 µM), most hits filed as inhibitors | 44,000 tested, under 10 active | AID 1347069
Target sequence (Q99816 whole entry, looked up): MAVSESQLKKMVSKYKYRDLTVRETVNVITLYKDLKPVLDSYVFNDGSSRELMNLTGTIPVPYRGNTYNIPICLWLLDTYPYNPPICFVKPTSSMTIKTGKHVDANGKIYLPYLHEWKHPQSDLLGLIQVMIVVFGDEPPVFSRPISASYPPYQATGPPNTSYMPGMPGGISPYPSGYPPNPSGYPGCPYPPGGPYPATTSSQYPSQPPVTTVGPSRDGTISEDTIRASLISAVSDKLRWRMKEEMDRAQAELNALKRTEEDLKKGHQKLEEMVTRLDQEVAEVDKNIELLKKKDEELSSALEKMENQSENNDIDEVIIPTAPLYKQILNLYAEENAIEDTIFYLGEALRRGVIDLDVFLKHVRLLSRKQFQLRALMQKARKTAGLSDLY
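Compounds pinned into 10 uM Tsg101 binding domain, then 50 nM FITC-PTAP peptide added in pH 7.5 HEPES buffer; FP read after 20 min, room temperature. Total S+P intensity flags fluorescent compounds; active cut-off <25 µM, efficacy <60%.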
NTMT1 inhibitor = NTMT1 methyltransferase inhibition | Q9BV86 | NTMT1 MTase-Glo SAH luminescence, purified enzyme | Potency, µM (top dose mostly 114 µM), hits mostly inhibitors | 59,000 compounds, 2.5% hits | AID 1645870; note: nearly all actives have a fitted effect of over 65% in size
OvCa metastasis = blocks SKOV3ip1 adhesion and invasion in omental model | Potency, µM (titrated, usually from 45.8 µM), actives largely listed as inhibitors | SKOV3ip1-GFP adhesion/invasion on 3D omental model, fluorescence | 46,000 compounds, 0.1% hits; note: nearly all actives have a fitted effect of over 65% in size
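qHTS, 4-pt dose (0.36-46 umol/L); SKOV3ip1-GFP, 1,200 cells/well, no FBS; primary omental fibroblast/mesothelial co-culture 48 h pre-grown; 2 h RT + 16 h 37 C; PBS wash, 4% PFA; GFP count 488/509 nm.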
CLK4 inh-1 = CLK4 kinase inhibition, SAR round 2. 90 compounds, 90% hits. shares compounds with NTMT1 inhibitor. recombinant Clk4, Kinase-Glo ATP luminescence, 4.5 h. Potency, µM (doses to about 76.9 µM), most hits filed as inhibitors
CLK4 inh-2 = CLK4 kinase inhibition, SAR round 2. shares compounds with NTMT1 inhibitor. Reaction Biology kinase assay, 10 uM ATP. Potency, µM, usual class: inhibitors. 65 compounds, 100% hits; calls by dose curve
DYRK1A inh = blocks human DYRK1A kinase in radiometric assay; 65 compounds, 90% hits; AID 504424; shares compounds with NTMT1 inhibitor; Reaction Biology kinase assay, 10 uM ATP; Potency, µM, most hits filed as inhibitors;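 active = compounds that showed inhibition of Dyrk1a and received a fitted potency; inactive = compounds that showed no inhibition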
CLK2 RBC = CLK2 kinase inhibition. Potency, µM, hits mostly inhibitors. Reaction Biology kinase assay, 10 uM ATP. shares compounds with NTMT1 inhibitor. 65 compounds, 90% hits;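 active = compound that inhibits Clk2 kinase in the dose series, with an IC50 potency reported; inactive = no inhibition seen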
CLK3 RBC = blocks human CLK3 kinase activity; shares compounds with NTMT1 inhibitor; recombinant CLK3 kinase assay, 10 uM ATP; Potency, µM, usual class: inhibitors; 65 compounds, 40% hits;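 active = compounds that inhibited Clk3 enough in the ten-dose series to give a half-maximal potency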
DYRK1B RBC = DYRK1B kinase inhibition; shares compounds with NTMT1 inhibitor; Recombinant Dyrk1b kinase assay, 10 uM ATP; Potency, µM, actives largely listed as inhibitors; 65 compounds, 80% hits; AID 504429;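 active = compounds whose dose response shows an inhibitor phenotype against the kinase Dyrk1b; inactive = compounds showing no inhibitor phenotype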
CLK1 RBC = CLK1 kinase inhibition. recombinant Clk1 kinase assay, 10 uM ATP. 65 compounds, 90% hits. shares compounds with NTMT1 inhibitor. Potency, µM, most hits filed as inhibitors;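 active = compounds that block the splicing kinase Clk1 enough to give a fitted half-inhibition concentration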
Sfp qHTS opt = inhibitors of Bacillus subtilis Sfp PPTase, optimization followup | shares compounds with NTMT1 inhibitor | purified Sfp PPTase enzyme activity, qHTS | Potency, µM (series often up to 114 µM), most hits filed as inhibitors | 230 compounds, 78% hits | AID 540350
Bsub HM489 growth = reduces growth of B. subtilis HM489 strain | AID 540353 | Potency, µM (top dose mostly 114 µM), usual class: inhibitors | shares compounds with NTMT1 inhibitor | 220 compounds, 50% hits | B. subtilis HM489 (acpS-) growth, BacTiter-Glo, 5 h
Sfp gel opt = inhibits B. subtilis Sfp PPTase in gel assay; shares compounds with NTMT1 inhibitor; purified Sfp PPTase, gel-based product detection; Potency, µM (titrated, usually from 250 µM), usual class: inhibitors; 220 compounds, 54% hits
Sfp SAR2 = Sfp phosphopantetheinyl transferase inhibition, SAR round 2 | AID 602370 | shares compounds with NTMT1 inhibitor | purified Sfp enzyme, PPTase activity, qHTS | 230 compounds, 87% hits | Potency, µM (highest dose often 57.1 µM), hits mostly inhibitors
HSD17B4 inh = HSD17B4 (human) inhibition, HPGD counter-screen; shares compounds with NTMT1 inhibitor; purified HSD17B4, estradiol/NAD+, NADH fluorescence; Potency, µM (doses to about 57.1 µM), usual class: inhibitors; 230 compounds, 10% hits; AID 743187
ALDH1A1 inh = counter-screen for HPGD inhibitors: human ALDH1A1 inhibition; Potency, µM (highest dose often 57.1 µM), hits mostly inhibitors; shares compounds with NTMT1 inhibitor; 230 compounds, 93% hits; AID 743195; recombinant ALDH1A1, NADH fluorescence, propionaldehyde/NAD+
NNMT inh = counter-screen for NTMT1 inhibitors: human NNMT inhibition; shares compounds with NTMT1 inhibitor; NNMT MTase-Glo luminescence, SAH detection; Potency, µM (highest dose often 57.1 µM), usual class: inhibitors; 120 compounds, 10% hits; AID 1645878
Large screens that a line does not name were inactive (follow-up assays come after a bar, where shown). Most compounds without a hit are left out; they make up all but 3.8% or so of the library. Unless noted, calls come from the whole dose curve; as a rule, active = well fitted curve in the direction sought with a large enough effect; inconclusive = small, poorly fitted or top-dose-only effect, or another doubt; inactive = no such curve, though single readings can be large; an effect the other way counts as inactive or inconclusive.

Cc1csc(CNc2ncnc3ccc(-c4ccc(C(C)O)o4)cc23)n1 (stereo unspecified)	NTMT1 inhibitor inconclusive (no result: GPR32 ag, B2AR arrestin ag, GALK inhibitor, TSG101-PTAP inh, OvCa metastasis) | CLK4 inh-1 1.04µM
COc1ccccc1-c1cc(C(F)(F)F)nc(S(=O)(=O)CCCC(=O)Nc2ccc(F)c(Cl)c2)n1	NTMT1 inhibitor inconclusive
COc1ccc(NC(=O)Cn2nc(C)c3nn(-c4ccc(Cl)cc4)c(C)c3c2=O)cc1	none
O=C(Nc1ccccc1Cl)C1CCN(c2nc3ccccc3nc2C(F)(F)F)CC1	none
O=C1c2ccccc2C(=O)C1(c1ccccc1)N1CCN(c2cccc(C(F)(F)F)c2)CC1	B2AR arrestin ag inconclusive
COc1cc2c(Nc3cc(F)c(Cl)c(Cl)c3)ncnc2cc1OCC1CCCN(C)CCC1	NTMT1 inhibitor 35µM (no result: GPR32 ag, B2AR arrestin ag, GALK inhibitor, TSG101-PTAP inh, OvCa metastasis) | NNMT inh inconclusive
Cc1ccc(CN(C)c2ncnc3ccc(-c4ccc(CO)n4C)cc23)o1	none (no result: GPR32 ag, B2AR arrestin ag, GALK inhibitor, TSG101-PTAP inh, NTMT1 inhibitor, OvCa metastasis) | CLK4 inh-1 23.2µM
OCc1ccc(-c2ccc3ncnc(N4CCOCC4)c3c2)o1	none (no result: GPR32 ag, B2AR arrestin ag, GALK inhibitor, TSG101-PTAP inh, OvCa metastasis) | CLK4 inh-1 0.52µM | CLK4 inh-2 1.1 | DYRK1A inh 15µM | CLK2 RBC 14µM | CLK3 RBC inactive | DYRK1B RBC 15µM | CLK1 RBC 5.3µM
Cc1ccccc1-c1nc(CS(=O)(=O)CC(=O)NCCCc2ccccc2)c(C)o1	GPR32 ag 79.9, NTMT1 inhibitor inconclusive
FC(F)(F)c1ccc(N2CCN(C(=S)Nc3ccccn3)CC2)cc1	NTMT1 inhibitor inconclusive (no result: GPR32 ag, B2AR arrestin ag, GALK inhibitor, TSG101-PTAP inh, OvCa metastasis) | Sfp qHTS opt 2.4µM | Bsub HM489 growth 21µM | Sfp gel opt 5µM | Sfp SAR2 0.58µM | HSD17B4 inh inactive | ALDH1A1 inh 2.4µM
CC(C)NCC(O)c1ccc(O)c(O)c1 (stereo unspecified)	NTMT1 inhibitor inconclusive (no result: B2AR arrestin ag, GALK inhibitor, TSG101-PTAP inh)
Cc1ccc(S(=O)(=O)N(CC(=O)Nc2ccc(F)cc2F)Cc2ccc(F)cc2)cc1	none
CCCNC(=O)Nc1ccc(Oc2ncnc3cc(OC)c(OC)cc23)cc1Cl	none (no result: GPR32 ag, B2AR arrestin ag, GALK inhibitor, TSG101-PTAP inh)
CCn1c(=O)c(-c2ccn[nH]2)cc2c(C)nc(N)nc21	none (no result: GPR32 ag, B2AR arrestin ag, GALK inhibitor, TSG101-PTAP inh, OvCa metastasis) | NNMT inh inactive
Cc1ccnc(NC(=S)NC2CN(c3cccc(C(F)(F)F)c3)C2)c1	none (no result: GPR32 ag, B2AR arrestin ag, GALK inhibitor, TSG101-PTAP inh, OvCa metastasis) | Sfp qHTS opt inconclusive | Bsub HM489 growth 37µM | Sfp gel opt inactive | Sfp SAR2 inconclusive | HSD17B4 inh inactive | ALDH1A1 inh inactive
Cc1nn2c(C)c(C(=O)NC(C)(C)C)cnc2c1-c1ccc(F)cc1	none
Cc1ccnc(NC(=S)NC2CCN(c3cccc(C(F)(F)F)c3)CC2)c1	none (no result: GPR32 ag, B2AR arrestin ag, GALK inhibitor, TSG101-PTAP inh, NTMT1 inhibitor, OvCa metastasis) | Sfp qHTS opt inconclusive | Bsub HM489 growth inconclusive | Sfp gel opt inconclusive | Sfp SAR2 inconclusive | HSD17B4 inh 24µM | ALDH1A1 inh 19µM
Cc1cc(N2CCC(C)CC2)nc2ccc(NC(=O)CCC(=O)N3CCN(c4cccc(C(F)(F)F)c4)CC3)cc12	none
COc1ccccc1CCNC(=O)Cn1ccc2cc(S(=O)(=O)N3CCCCCC3)ccc21	none
COc1ccc2c(C)c(CCC(=O)NCCc3ccccc3)c(=O)oc2c1	none (no result: NTMT1 inhibitor)
CN(CC1CCCO1)c1ncnc2ccc(-c3ccc4c(c3)OCO4)cc12 (stereo unspecified)	none (no result: GPR32 ag, B2AR arrestin ag, GALK inhibitor, TSG101-PTAP inh, OvCa metastasis) | CLK4 inh-1 0.0582µM

Assay outcomes as filed in PubChem BioAssay.
